# Structures can show the parent of a compound that is named as a salt.
# Legend:
# [1] = test system: Staphylococcus aureus MW2 delta-mecA (mecA-); test: normalized GFP fluorescence (growth of mecA- strain) (fraction of control range); higher = more growth of mecA- strain; details: compound concentration: 150 uM; cefoxitin: subinhibitory; fluorescent label: GFP
# Procedure, shortened: (§1)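 Single-replicate 1536-well plates carried 150 μM compound (1.5% DMSO), onto which 5 µL/well of a 1:1 mix of pre-induced S. aureus MW2 cells was dispensed: gene-carrying cells tagged with DsRed and deletion cells tagged with GFP, in LB with a subinhibitory antibiotic dose set daily. Incubation ran 20 h at 37 °C, 90% humidity, unshaken, followed by DsRed (540/590) and GFP (485/520) reads. Per-plate scaling of each channel used single-strain control medians, and plates with high untreated ratios and rows with DsRed/GFP >10 were excluded.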
# [2] = test system: Staphylococcus aureus MW2 (mecA+); test: normalized DsRed fluorescence (growth of mecA+ strain) (fraction of control range); higher = more growth of mecA+ strain; details: compound concentration: 150 uM; cefoxitin: subinhibitory; fluorescent label: DsRed
# Procedure, shortened: as §1
Structure (SMILES),normalized GFP fluorescence [1],normalized DsRed fluorescence [2]
CC(=O)c1ccc2c(c1)N(CCCN1CCN(CCO)CC1)c1ccccc1S2,0.252,1.08
CN(C)CCCN1c2ccccc2CCc2ccccc21,0.0133,1.83
CCN(CC)CCNC(=O)c1cc(Cl)c(N)cc1OC,0.639,0.756
COCCCC/C(=N\OCCN)c1ccc(C(F)(F)F)cc1,0.551,0.562
Nc1ccc(S(=O)(=O)Nc2ncccn2)cc1,0.475,0.718
O=C(NCCO[N+](=O)[O-])c1cccnc1 [Nicorandil (Ikorel)],0.624,0.986
CCCCC(CC)COC(=O)C=Cc1ccc(OC)cc1 (stereo not drawn),0.289,0.473
COc1cc2c(Oc3ccc4[nH]c(C)cc4c3F)ncnc2cc1OCCCN1CCCC1 [Cediranib (AZD2171)],-0.00111,1.4
O=C1CC2(CCCC2)CC(=O)N1CCCCN1CCN(c2ncccn2)CC1,0.698,0.71
C#Cc1cccc(Nc2ncnc3cc4c(cc23)OCCOCCOCCO4)c1 [Icotinib],0.488,0.429
CCc1nc(N)nc(N)c1-c1ccc(Cl)cc1,0.211,0.879
CC(=O)N(O)CCCCCNC(=O)CCC(=O)N(O)CCCCCNC(=O)CCC(=O)N(O)CCCCCN,0.272,1.26
O=C(c1cc(Cc2n[nH]c(=O)c3ccccc23)ccc1F)N1CCN(C(=O)C2CC2)CC1 [Olaparib (AZD2281)],0.204,0.856
CC(C)(O/N=C(\C(=O)N[C@@H]1C(=O)N2C(C(=O)[O-])=C(C[n+]3ccccc3)CS[C@H]12)c1csc(N)n1)C(=O)O,0.00772,1.28
CN1CCN(C2=Nc3ccccc3Oc3ccc(Cl)cc32)CC1,0.35,1.01
Cc1ccc(NC(=O)c2ccc(CN3CCN(C)CC3)cc2)cc1Nc1nc(-c2cccnc2)cs1 [Masitinib (AB1010)],0.0914,0.633
OCC(S)CS (stereo not drawn),0.185,0.549
C=C1/C(=C\C=C2/CCC[C@]3(C)[C@@H]([C@H](C)CCCC(C)(C)O)CC[C@@H]23)C[C@@H](O)C[C@@H]1O [Calcitriol (Rocaltrol)],-0.00685,1
CCN[C@H]1CN(CCCOC)S(=O)(=O)c2sc(S(N)(=O)=O)cc21,0.268,0.875
CCCc1nc(C)c2c(O)nc(-c3cc(S(=O)(=O)N4CCN(CC)CC4)ccc3OCC)nn12,0.68,0.461
CC(=O)O[C@]1(C(C)=O)CC[C@H]2[C@@H]3C=C(C)C4=CC(=O)CC[C@]4(C)[C@H]3CC[C@@]21C,0.381,0.78
CCC(CC)[C@H](NC(C)=O)[C@@H]1[C@H](O)[C@@H](C(=O)O)C[C@H]1NC(=N)N [Peramivir Trihydrate],0.634,0.659
Oc1ncnc2[nH]ncc12,0.524,0.531
Cc1nc(C)c(Cl)c(O)c1Cl,0.341,0.741
CCC1(C)OC(=O)N(C)C1=O (stereo not drawn),0.387,0.876
CC(CN1c2ccccc2Sc2ccccc21)N(C)C (stereo not drawn),-0.00976,0.917
CC[C@]12C=CCN3CC[C@@]4(c5cc([C@@]6(C(=O)OC)C[C@@H]7C[C@@H](C(C)(F)F)CN(Cc8c6[nH]c6ccccc86)C7)c(OC)cc5N(C)[C@H]4[C@@](O)(C(=O)OC)[C@@H]1OC(C)=O)[C@@H]32 [Vinflunine Tartrate],0.315,0.556

Structure (SMILES),normalized GFP fluorescence [1],normalized DsRed fluorescence [2]
CC(=O)Nc1c(I)c(NC(C)=O)c(I)c(C(=O)O)c1I,0.477,1.13
NC[C@@H]1O[C@H](O[C@H]2[C@@H](O)[C@H](O[C@@H]3[C@@H](O)[C@H](N)C[C@H](N)[C@H]3O[C@H]3O[C@H](CN)[C@@H](O)[C@H](O)[C@H]3N)O[C@@H]2CO)[C@H](N)[C@@H](O)[C@@H]1O,0.217,0.718
Nc1ccc(S(=O)(=O)Nc2nccs2)cc1,0.273,1.4
Cc1cc2c(cc1CC(=O)c1sccc1S(=O)(=O)Nc1onc(C)c1Cl)OCO2,0.251,0.293
Nc1nnc(-c2cccc(Cl)c2Cl)c(N)n1 [Lamotrigine],-0.0077,1.04
CN1CCCN=C1/C=C/c1cccc(O)c1,0.279,0.787
CCCC(CCC)C(=O)O [Valproic acid sodium salt (Sodium valproate)],0.506,0.638
COc1cc(C2Oc3ccc(C4Oc5cc(O)cc(O)c5C(=O)C4O)cc3OC2CO)ccc1O (stereo not drawn) [Silymarin (Silybin B)],0.34,0.987
CC(=O)[C@H]1CC[C@H]2[C@@H]3C[C@H](C)C4=CC(=O)CC[C@]4(C)[C@H]3[C@@H](O)C[C@]12C,0.258,0.378
CC(C)[C@H](N)C(=O)OCCOCn1cnc2c(=O)nc(N)[nH]c21 [Valaciclovir HCl],0.302,0.782
Nc1nc(Cl)nc2c1ncn2[C@H]1C[C@H](O)[C@@H](CO)O1 [Cladribine],0.546,0.824
CCOC(=O)C(C)(C)Oc1ccc(Cl)cc1,0.258,0.633
CCCc1nc(C(C)(C)O)c(C(=O)OCc2oc(=O)oc2C)n1Cc1ccc(-c2ccccc2-c2nnn[nH]2)cc1,0.0265,0.605
CC[N+](CC)(CC)CCOc1cccc(OCC[N+](CC)(CC)CC)c1OCC[N+](CC)(CC)CC,0.163,0.336
CCC(=O)O[C@]1(C(=O)SCF)[C@H](C)C[C@H]2[C@@H]3C[C@H](F)C4=CC(=O)C=C[C@]4(C)[C@@]3(F)[C@@H](O)C[C@@]21C,0.777,0.959
CN(c1nccc(=O)[nH]1)C1CCN(c2nc3ccccc3n2Cc2ccc(F)cc2)CC1 [Mizolastine (Mizollen)],0.387,0.462
C[C@H](Cc1cc2c(c(C(N)=O)c1)N(CCCO)CC2)NCCOc1ccccc1OCC(F)(F)F [Silodosin (Rapaflo)],0.269,1.1
O=C1C(CC[S+]([O-])c2ccccc2)C(=O)N(c2ccccc2)N1c1ccccc1 (stereo not drawn),0.525,0.445
Cc1ccc(/C(=C\CN2CCCC2)c2ccccn2)cc1,0.244,0.576
CN(C)CCOc1ccc(/C(=C(/CCCl)c2ccccc2)c2ccccc2)cc1,0.000588,0.0394
CC1(C)O[C@@H]2[C@@H](CO[C@@]3(COS(N)(=O)=O)OC(C)(C)O[C@@H]23)O1,0.798,0.547
O=P(O)(O)C(O)(Cc1cccnc1)P(=O)(O)O [Risedronic acid (Actonel)],0.68,0.671
CC1=CC(=O)c2ccccc2C1=O,0.0466,0.307
CCOC(=O)[C@H](CCc1ccccc1)N[C@@H](C)C(=O)N1[C@H](C(=O)O)C[C@H]2CCCC[C@@H]21,0.598,0.51
COC1=CC(=O)C[C@@H](C)[C@]12Oc1c(Cl)c(OC)cc(OC)c1C2=O,0.227,0.425
Cc1c(OCC(F)(F)F)ccnc1C[S+]([O-])c1nc2ccccc2[nH]1 (stereo not drawn) [Lansoprazole],0.122,0.553
N=C(N)NC(=O)c1nc(Cl)c(N)nc1N,0.602,0.971

Structure (SMILES),normalized GFP fluorescence [1],normalized DsRed fluorescence [2]
CN1Cc2c(N)cccc2C(c2ccccc2)C1 (stereo not drawn),0.359,0.781
COCCc1ccc(OCC(O)CNC(C)C)cc1 (stereo not drawn),0.861,0.587
COc1ccc2[nH]cc(CCNC(C)=O)c2c1 [Melatonin],0.484,0.734
CCN(CCCc1ccccc1)CCCc1ccccc1,0.1,1.17
Nc1ccn(C[C@@H](CO)OCP(=O)(O)O)c(=O)n1 [Cidofovir (Vistide)],0.408,0.568
C[C@H](N)[C@H](O)c1cccc(O)c1,0.482,0.581
CCOc1cc(CC(=O)N[C@@H](CC(C)C)c2ccccc2N2CCCCC2)ccc1C(=O)O,-0.00461,0.578
CCc1cn([C@H]2C[C@H](O)[C@@H](CO)O2)c(=O)[nH]c1=O,0.343,0.714
O=C(O)c1cc(-c2ccc(F)cc2F)ccc1O,0.0802,0.298
CC1=C(/C=C/C(C)=C/C=C/C(C)=C/CO)C(C)(C)CCC1,0.232,0.677
CN(C)CCC(c1ccccc1)c1ccccn1 (stereo not drawn),0.504,0.799
COc1cc2c(cc1Cc1cccc(Cl)c1F)c(=O)c(C(=O)O)cn2[C@H](CO)C(C)C [Elvitegravir (GS-9137)],0.0202,0.102
CCCNC(=O)NS(=O)(=O)c1ccc(Cl)cc1,0.221,0.489
NC[C@H]1CC[C@H](C(=O)O)CC1,0.867,0.725
CCOC(=O)[C@H](CCc1ccccc1)N[C@@H](C)C(=O)N1CCC[C@H]1C(=O)O,0.325,0.611
CN1CCC(=C2c3ccccc3CCc3sccc32)CC1 [Pizotifen malate],0.00361,1.4
CN1C(=O)OC(C)(C)C1=O,0.0459,1.31
CO[C@H]1C[C@@H]2CC[C@@H](C)[C@@](O)(O2)C(=O)C(=O)N2CCCC[C@H]2C(=O)O[C@H]([C@H](C)C[C@@H]2CC[C@@H](OC(=O)C(C)(CO)CO)[C@H](OC)C2)CC(=O)[C@H](C)/C=C(\C)[C@@H](O)[C@@H](OC)C(=O)[C@H](C)C[C@H](C)/C=C/C=C/C=C/1C [Temsirolimus (Torisel)],-0.00155,1.96
Nc1nc2ccc(OC(F)(F)F)cc2s1,0.622,0.37
CC(=O)/N=c1/sc(S(N)(=O)=O)nn1C,0.574,0.53
Cc1ccc(N(CC2=NCCN2)c2cccc(O)c2)cc1,0.3,0.634
CCN1CCCC1CNC(=O)c1cc(S(=O)(=O)CC)c(N)cc1OC (stereo not drawn) [Amisulpride],0.514,0.816
COc1ccc(OC)c(C(O)CNC(=O)CN)c1 (stereo not drawn),0.301,0.764
CCOC(=O)[C@H](CCc1ccccc1)N[C@@H](C)C(=O)N1[C@H](C(=O)O)C[C@@H]2CCC[C@@H]21,0.338,0.71
C[C@]12CC[C@@H]3c4ccc(O)cc4C[C@@H](CCCCCCCCC[S+]([O-])CCCC(F)(F)C(F)(F)F)[C@H]3[C@@H]1CC[C@@H]2O (stereo partly drawn),0.185,0.667

# Reference: the supplement of paper PMC7695840
